Our source for the growth values is PubChem BioAssay (NCI).

The panel holds about 83,000 compounds, 20% with a hit somewhere; the sample as a whole holds those more often.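 Negative percent growth values reflect cell death: -40 means 40% of the cells present at the start died, and -100 means all died.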 Unmarked numbers belong to inactive results. Active and inactive are the calls of the source. The calls were made as follows: active = growth percent below 10; inactive = the rest.

Among the test systems are MOLT-4 leukemia; SR leukemia; OVCAR-8 ovarian; OVCAR-5 ovarian; OVCAR-4 ovarian; SK-OV-3 ovarian; IGROV1 ovarian; OVCAR-3 ovarian; HS 578T breast; NCI/ADR-RES ovarian; T-47D breast; BT-549 breast; MDA-MB-435 melanoma; SW-620 colon; MCF7 breast; HCT-116 colon; HCC-2998 colon; KM12 colon; RPMI-8226 leukemia.
Common to all, as to test: NCI-60 one-dose screen, 48 h (100 = growth as untreated, 0 = no growth, -100 = all killed)
Holding throughout (settings): 10 µM unless noted

`C[C@@]12CC=C3c4nc(Nc5cccc(O)c5)sc4CC[C@]3(C)[C@H]1CC[C@]1(C)C(=O)CC[C@@H]21`: the growth was 5.52% (active) in the assay on MOLT-4 leukemia; 3.61% (active) with SR leukemia; 17.9% in the assay with OVCAR-8 ovarian; 110% in the assay with OVCAR-5 ovarian; 52.1% in the assay on OVCAR-4 ovarian; 37.3% in the assay with SK-OV-3 ovarian. The growth in the assay with IGROV1 ovarian is -12.1% (active); in the assay with OVCAR-3 ovarian, -3.79% (active); with HS 578T breast it was 7.41% (active); in the assay on NCI/ADR-RES ovarian it was 78.9%; with T-47D breast it was -8.55% (active); with BT-549 breast, 17.4%. Moreover, the growth is 42.6% with MDA-MB-435 melanoma; -4.13% (active) with SW-620 colon; -25.9% (active) in the assay on MCF7 breast; -23.7% (active) in the assay with HCT-116 colon; 81.5% in the assay on HCC-2998 colon; 34.7% in the assay on KM12 colon.
Turning to `CCC1CC(O)c2c(O)c3c(c(O)c2C1O)C(=O)c1cccc(O)c1C3=O` (stereo not drawn) (tested in a mixture with another compound), the growth was -23.3% (active) in the assay with MOLT-4 leukemia; -0.491% (active) with SR leukemia; -35.8% (active) with RPMI-8226 leukemia; -21.6% (active) in the assay on OVCAR-4 ovarian; 11.1% in the assay with SK-OV-3 ovarian; -53.5% (active) in the assay with IGROV1 ovarian. The growth in the assay on OVCAR-3 ovarian is -12% (active); in the assay with NCI/ADR-RES ovarian, -55.4% (active); with T-47D breast it was -14.1% (active); in the assay on BT-549 breast it was -68.1% (active); in the assay on MDA-MB-435 melanoma, -90.3% (active); in the assay on SW-620 colon, -60.3% (active). For the same compound, the values for the growth with MCF7 breast, in the assay on HCT-116 colon and in the assay on KM12 colon were -51% (active), -39.8% (active) and -38.4% (active), respectively.
As for `Cc1cc(N(CCCl)CCCl)ccc1C=Nc1cccnc1`, the growth in the assay with MOLT-4 leukemia was 52.1%; in the assay on SR leukemia, 43.9%; with OVCAR-8 ovarian it was 78.2%; in the assay with OVCAR-5 ovarian, 28.2%; in the assay with OVCAR-4 ovarian it was 80.6%; in the assay with SK-OV-3 ovarian, 61.3%. Further, the growth in the assay with IGROV1 ovarian was 99.2%; in the assay with OVCAR-3 ovarian, 87.5%; with HS 578T breast, 113%; in the assay on NCI/ADR-RES ovarian, 71.6%; in the assay on T-47D breast, 45.3%; in the assay on BT-549 breast, 86.9%. For the same compound, the growth is 101% in the assay on MDA-MB-435 melanoma; 85.3% in the assay with SW-620 colon; 36.5% in the assay with MCF7 breast; 77.6% with HCT-116 colon; 90.7% with HCC-2998 colon; 102% in the assay on KM12 colon.
As to `CCn1c2ccccc2c2cc(C(=O)c3cccc4c3CCCN4)ccc21`, the growth with MOLT-4 leukemia is 104%; in the assay with SR leukemia, 95.3%; in the assay with OVCAR-8 ovarian, 113%; in the assay with OVCAR-5 ovarian it was 99%; with OVCAR-4 ovarian, 101%; in the assay on SK-OV-3 ovarian, 106%. Besides, the growth was 110% in the assay on IGROV1 ovarian; 92.1% with HS 578T breast; 92.7% in the assay with NCI/ADR-RES ovarian; 104% with T-47D breast; 98.1% in the assay on BT-549 breast; 97.6% in the assay on MDA-MB-435 melanoma. Besides, the growth with SW-620 colon was 96.1%; in the assay on MCF7 breast, 96.5%; with HCT-116 colon, 105%; in the assay with HCC-2998 colon, 104%; in the assay with KM12 colon it was 94.9%.
For `CC12CCC=CC1CCC1C2CCC2(C)C(c3ccc(=O)oc3)CCC12O` (stereo not drawn), the growth in the assay with MOLT-4 leukemia was -16.7% (active); in the assay on SR leukemia it was -4.41% (active); with OVCAR-8 ovarian, -51.4% (active); with OVCAR-5 ovarian, -80.4% (active); with OVCAR-4 ovarian, -52.8% (active); with SK-OV-3 ovarian, -11% (active). Also, the growth is -12.3% (active) in the assay on IGROV1 ovarian; -74.5% (active) in the assay on OVCAR-3 ovarian; -14.8% (active) in the assay on HS 578T breast; -51.5% (active) in the assay on NCI/ADR-RES ovarian; -13.6% (active) in the assay with T-47D breast; -65.2% (active) with BT-549 breast. For the same compound, the growth is -95.2% (active) in the assay on MDA-MB-435 melanoma; -36.7% (active) in the assay on SW-620 colon; -30.6% (active) in the assay on MCF7 breast; -64.2% (active) in the assay with HCT-116 colon; -21.5% (active) in the assay on HCC-2998 colon; -55.7% (active) in the assay with KM12 colon.
On to `CC1=C([Te]c2ccc(O)cc2)C(=O)c2ccccc2C1=O`, for which the growth in the assay with MOLT-4 leukemia is -17% (active); in the assay on SR leukemia, -14.8% (active); with OVCAR-8 ovarian, 13.6%; in the assay on OVCAR-5 ovarian it was 11.8%; in the assay on OVCAR-4 ovarian, -32.9% (active); with SK-OV-3 ovarian, -15.5% (active). Also, the growth in the assay with IGROV1 ovarian is -27% (active); in the assay with OVCAR-3 ovarian it was -63.7% (active); in the assay with HS 578T breast, 8.43% (active); in the assay on NCI/ADR-RES ovarian, -2.79% (active); with T-47D breast, -67.3% (active); with BT-549 breast, -1.32% (active). Also, the growth with MDA-MB-435 melanoma was -76.7% (active); in the assay with SW-620 colon it was 3.05% (active); in the assay on MCF7 breast, -4.83% (active); in the assay with HCC-2998 colon, -1.49% (active); with KM12 colon it was 6.03% (active).
In the case of `CC(=O)O[C@H]1CC[C@H]2[C@@H]3CC=C4c5nc(-c6ccccc6)sc5CC[C@]4(C)[C@H]3CC[C@]12C`, the growth in the assay on MOLT-4 leukemia was 46.1%; in the assay on SR leukemia, 8.39% (active); with OVCAR-8 ovarian it was 77.9%; in the assay on OVCAR-5 ovarian it was 75.9%; in the assay with OVCAR-4 ovarian, 87.2%; with SK-OV-3 ovarian, 94.5%. For the same compound, the growth in the assay with IGROV1 ovarian is 97.2%; in the assay with OVCAR-3 ovarian, 92.9%; with HS 578T breast, 64.2%; in the assay on NCI/ADR-RES ovarian, 71.1%; in the assay on T-47D breast, 52.4%; with BT-549 breast, 64.8%. In addition, the growth with MDA-MB-435 melanoma was 59.2%; in the assay on SW-620 colon, 55%; in the assay with MCF7 breast, 67.7%; with HCT-116 colon, 51.2%; in the assay with HCC-2998 colon, 54%.
On to `c1ccc(Nc2nc(-c3ccccc3)c[se]2)cc1`, for which the growth was 76.2% with MOLT-4 leukemia; 79.6% in the assay with SR leukemia; 96.3% in the assay on OVCAR-8 ovarian; 96.7% with OVCAR-5 ovarian; 75.6% with OVCAR-4 ovarian; 86.4% with SK-OV-3 ovarian. For the same compound, the growth in the assay with IGROV1 ovarian is 68.8%; in the assay with OVCAR-3 ovarian, 93.5%; with HS 578T breast, 89.6%; in the assay on NCI/ADR-RES ovarian, 97.3%; in the assay on T-47D breast, 6.3% (active); in the assay with BT-549 breast, 87.4%. For the same compound, the growth in the assay with MDA-MB-435 melanoma is 104%; in the assay on SW-620 colon it was 98.8%; with MCF7 breast, 61%; in the assay on HCT-116 colon, 86.3%; with HCC-2998 colon, 86.5%; with KM12 colon, 71.8%.
